Where “and” joins values, the source holds several entries; their conditions need not be identical. Equal values may be shown once. Results filed as inconclusive are left out. Calls of active or inactive are those of the source. Rule for the calls: active = hit-call score of the fitted dose curve at least 0.9, where 1 is the maximum; inconclusive = response in the unintended direction; inactive = score below 0.9.
System: not listed separately
Test: IUF_NPC1_cytotoxicity_72hr: Cytotoxicity Assessment at 72 hours in the Leibniz Research Institute for Environmental Medicine (IUF) Neural Progenitor Cell Proliferation Assay (NPC1) (AID 2284332);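 note: rising LDH signal means more cytotoxicity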
Procedure, shortened: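 Membrane-integrity loss is scored from LDH released into the medium, detected as resorufin fluorescence, with activity fitted upward relative to baseline. Test material stays on human fetal-derived progenitor spheres for 72 h.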

| SMILES | outcome | AC50 |
| --- | --- | --- |
| Cc1cc(C(F)(C(F)(F)F)C(F)(F)F)ccc1NC(=O)c1cccc(I)c1C(=O)NC(C)(C)CS(C)(=O)=O | inactive | – |
| CC1(C)[C@H](C(=O)O[C@H](C#N)c2cccc(Oc3ccccc3)c2)[C@@H]1/C=C(\Cl)C(F)(F)F | inactive | – |
| OC(Cc1ccccc1Cl)(Cn1[nH]cnc1=S)C1(Cl)CC1 (stereo not given) | inactive | – |
| CCOCn1c(-c2ccc(Cl)cc2)c(C#N)c(Br)c1C(F)(F)F | – | 50.4 µM (active) |
| CNC(=O)CSP(=O)(OC)OC | inactive | – |
| O=S1OC[C@@H]2[C@H](CO1)[C@]1(Cl)C(Cl)=C(Cl)[C@@]2(Cl)C1(Cl)Cl (stereo not given in full) | inactive | – |
| CS(=O)(=O)c1ccc(C(=O)C2C(=O)CCCC2=O)c(Cl)c1COCC(F)(F)F | inactive | – |

System: not listed separately
Test: CCTE_Mundy_HCI_iCellGluta_NOG_NeuronCount: CCTE's Neurite Outgrowth Assay in iCellGluta cells for Neuron Count, Mundy Lab (AID 2284340);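 note: cells fixed about 48 h after compound addition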
Procedure, shortened: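 Neuron count read by automated high-content imaging of Hoechst 33342 and betaIII-tubulin/Alexa Fluor-488 labelling in human iPSC glutamatergic neurons. Activity fitted relative to DMSO.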

| SMILES | outcome | AC50 |
| --- | --- | --- |
| Cc1cc(C(F)(C(F)(F)F)C(F)(F)F)ccc1NC(=O)c1cccc(I)c1C(=O)NC(C)(C)CS(C)(=O)=O | inactive | – |
| CC1(C)[C@H](C(=O)O[C@H](C#N)c2cccc(Oc3ccccc3)c2)[C@@H]1/C=C(\Cl)C(F)(F)F | inactive | – |
| Cc1ccccc1OP(=O)(Oc1ccccc1C)Oc1ccccc1C | – | 13.5 µM (active) |
| OC(Cc1ccccc1Cl)(Cn1[nH]cnc1=S)C1(Cl)CC1 (stereo not given) | – | 50 µM (active) |
| CCOCn1c(-c2ccc(Cl)cc2)c(C#N)c(Br)c1C(F)(F)F | – | 27.1 µM (active) |
| CS(=O)(=O)c1ccc(C(=O)C2C(=O)CCCC2=O)c(Cl)c1COCC(F)(F)F | inactive | – |

System: not listed separately
Test: CCTE_Mundy_HCI_iCellGluta_NOG_NeuriteCount: CCTE's Neurite Outgrowth Assay in iCellGluta cells for Neurite Count, Mundy Lab (AID 2284342);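 note: chemical exposure about 48 hours starting 2 hours after plating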

| SMILES | outcome | AC50 |
| --- | --- | --- |
| Cc1cc(C(F)(C(F)(F)F)C(F)(F)F)ccc1NC(=O)c1cccc(I)c1C(=O)NC(C)(C)CS(C)(=O)=O | inactive | – |
| CC1(C)[C@H](C(=O)O[C@H](C#N)c2cccc(Oc3ccccc3)c2)[C@@H]1/C=C(\Cl)C(F)(F)F | inactive | – |
| Cc1ccccc1OP(=O)(Oc1ccccc1C)Oc1ccccc1C | – | 12.5 µM (active) |
| OC(Cc1ccccc1Cl)(Cn1[nH]cnc1=S)C1(Cl)CC1 (stereo not given) | inactive | – |
| CCOCn1c(-c2ccc(Cl)cc2)c(C#N)c(Br)c1C(F)(F)F | – | 21.3 µM (active) |
| CS(=O)(=O)c1ccc(C(=O)C2C(=O)CCCC2=O)c(Cl)c1COCC(F)(F)F | – | 25.3 µM (active) |

System: SERPINA7 (gene 6906)
Test: CCTE_GLTED_hTBG: CCTE's human Thyroxine-binding Globulin (TBG) Inhibition Assay, Great Lakes Toxicology and Ecology Division (GLTED) Lab (AID 2284343);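 note: active chemicals lower fluorescence versus DMSO baseline by displacing probe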
Procedure, shortened: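 Human thyroxine-binding globulin was exposed to each chemical for 2 hours, during which the ANSA probe could be displaced. Fluorescence was then measured at 380/475 nm, and loss of signal was analysed relative to DMSO.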

| SMILES | AC50 |
| --- | --- |
| O=C(O)COc1cc(Cl)c(Cl)cc1Cl | 45.6 µM (active) |
| CCCSP(=S)(OCC)Oc1ccc(SC)cc1 (stereo not given) | 1.52 µM (active) |
| Nc1ccc(N)cc1 | 20.3 µM (active) |
| O=S1(=O)OC(c2cc(Br)c(O)c(Br)c2)(c2cc(Br)c(O)c(Br)c2)c2ccccc21 | 7.4 µM (active) |
| CCCCCCCCCCCCc1cccc(S(=O)(=O)O)c1 | 22.2 µM (active) |
| CCCCCCCCCCCCOS(=O)(=O)O | 37.2 µM (active) and 56.4 µM (active) |
| O=C(NC(=O)c1c(F)cccc1F)Nc1cc(Cl)c(OC(F)(F)C(F)C(F)(F)F)cc1Cl (stereo not given) | 19.5 µM (active) |
| CCOCn1c(-c2ccc(Cl)cc2)c(C#N)c(Br)c1C(F)(F)F | 2.12 µM (active) |
| CCOP(=S)(OCC)O/N=C(\C#N)c1ccccc1 | 20.6 µM (active) |
| Oc1c(Br)cc(Br)cc1Br | 10.3 µM (active) |
| Oc1cc(Cl)c(Cl)cc1Cl | 40.8 µM (active) |

Reference: PubChem BioAssay (EPA / NIEHS)
